KB-3-1 cytotox = kills parental KB-3-1 adenocarcinoma cells. hit rate 1.4% among 400,000. AID 1347075. Potency, µM (doses to about 46.1 µM), actives largely listed as cytotoxic. KB-3-1 viability, CellTiter-Glo ATP luminescence, 72 h; also: % is scaled to controls: 0 for no effect and ±100 for the full control effect; nearly all actives have a fitted effect of over 60% in size
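KB-3-1 parental drug-naive adenocarcinoma cells in DMEM/10% FBS, incubated 72 h at 37 C with pin-transferred compounds across a concentration series. Viability by CellTiter-Glo luminescence; concentration-response curves fitted after normalization.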
ELG1 repair inh = ELG1-dependent DNA repair inhibition; HEK293T ELG1-luciferase reporter, luminescence, 16 h; DNA damage induced by 5-fluorouridine; Potency, µM (top dose mostly 46.1 µM), without a hit: at the highest dose activity change, negative = inhibition, usual class: inhibitors; hit rate 2.3% among 330,000; also: % is scaled to controls: 0 for no effect and ±100 for the full control effect; nearly all actives have a fitted effect of over 55% in size
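5-Fluorouridine DNA damage + compound/DMSO, 2,000 cells/well, 16 h, 37 °C/5% CO2. ONE-Glo, 30 min RT, luminescence. Readout = decrease in reporter signal.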
KB-V1 cytotox = kills drug-selected multidrug resistant KB-V1 cells | hit rate 3.4% among 400,000 | AID 1347076 | Potency, µM (highest dose often 46.1 µM), actives largely listed as cytotoxic | KB-V1 MDR cells viability, CellTiter-Glo, 72 h; also: % is scaled to controls: 0 for no effect and ±100 for the full control effect; nearly all actives have a fitted effect of over 60% in size
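qHTS viability screen in drug-selected KB-V1 MDR cells: 72 h compound treatment at 37 degrees C, ATP luminescence end point.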
SW480 rereplic = DNA re-replication induction in SW480 cells. SW480 DNA re-replication, Hoechst DNA content imaging, 48 h. Potency, µM (doses to about 46.1 µM), without a hit: at the top dose re-replication activation, usual class: activators. hit rate 1.8% among 340,000. AID 624297; also: % of control where 0% means no effect; nearly all actives have a fitted effect of over 55% in size
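Quantitative HTS format with DMSO vehicle controls; 48 hr drug incubation at 37 C, then 40 min Hoechst staining and scanning imager measurement at 405 nm excitation.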
MCF10A rerep = DNA re-replication induction in MCF 10a cells | MCF 10A DNA re-replication, Hoechst nuclear intensity, 48 h | Potency, µM (top dose mostly 46.1 µM), for the others: at the top dose activity, positive = re-replication, hits mostly activators | hit rate 2.9% among 350,000; also: % of control where 0% means no effect; nearly all actives have a fitted effect of over 50% in size
Numbers without * were called inactive; i = inactive; ? = inconclusive; · = no result given; ! = not active in a repeat; [ ] = another dose, or the depositor's remark. In the library only some 8.1% were active in any assay of this set; here they are far more common. Calls follow the shape of the dose curve; as a rule, active = well fitted curve in the direction sought with a large enough effect; inconclusive = small, poorly fitted or top-dose-only effect, or another doubt; inactive = no such curve, though single readings can be large; an effect the other way counts as inactive or inconclusive. Potency is read from the fitted curve at half-maximal effect.

SMILES	KB-3-1 cytotox	ELG1 repair inh	KB-V1 cytotox	SW480 rereplic	MCF10A rerep
CC(=NNc1nc2ccccc2s1)c1ccncn1	7.3µM*	·	?	?	7.3µM*
CCN(c1ccccc1)S(=O)(=O)c1cc(C(=O)Nc2cccc(Cl)c2)ccc1F	?	23µM*	21µM*	?	?
CN(C1CCCCC1)S(=O)(=O)c1ccc(=S)[nH]c1	i	18%	15µM*	-9%	2%
CCC[C@H]1CN(c2ccc(Br)cc2)C(=O)[C@@H]1CC(=O)Nc1ccc(OC)cc1	i	·	i	·	·
Cc1nc2c(ccc3nc(NC(=O)Cc4cccc5ccccc45)sc32)s1	i	5.2µM*	i	12%	?
O=C(c1ccco1)N1CCN(C(=O)C(Sc2ccccc2)c2ccccc2)CC1 (stereo not drawn)	?	?	21µM*	-4%	?
COCCCNC(=O)/C(C#N)=C1\N=C(NC(=O)c2cccs2)c2ccccc21	i	-8%	i	-3%	0%
CC(=O)C(Cc1ccccc1)NC(=O)COC(=O)c1cccc(C)c1[N+](=O)[O-] (stereo not drawn)	i	2%	i	-6%	-5%
CC(C)COC(=O)c1cccc2c1-c1ccccc1/C2=N\O	i	?	i	1%	18µM*
N#CC(C#N)=C(Nc1ccc(F)cc1)SCc1cccc(Br)c1	10µM*	?	9.2µM*	?	3.3µM*
CCS(=O)(=O)Nc1ccc(-c2cc(-c3ccccc3)c3cc(C)ccc3n2)cc1	i	?	i	?	15µM*
Cc1ccccc1-n1c(C)nnc1SC(C)C(=O)NCc1ccco1 (stereo not drawn)	?	·	i	·	·
COc1ccc(OCC(=O)Nc2nnc3n2CCS3)cc1	i	·	?	·	·
COc1ccc(N2CCN(C(=O)CSc3nnc4c(C)cc5ccccc5n34)CC2)cc1	i	23µM*	?	-5%	?
CCC(=O)NC(c1ccc(OC)c(OC)c1)c1cc(Cl)c2cccnc2c1O (stereo not drawn)	3.3µM*!	?	?	?	?
CC(C)(C)OC(=O)C[C@H]1C/C=C\C[C@@H](CC(=O)N(CCO)Cc2ccccc2)C(=O)N[C@H](Cc2c[nH]c3ccccc23)COC1=O	i	21µM*	i	5%	?
CCCN(Cc1ccccc1)C(=S)Nc1ccc(F)cc1	i	-8%	i	5%	29%
CCc1c(C)nc2ncnn2c1N1CCCC(C(=O)NCCc2ccc(OC)cc2)C1 (stereo not drawn)	?	?	15µM*	6%	4%
CCCCCCCCCCCCCCCCCCCCCCO	·	·	·	0%	2%
CC1=C(C(=O)N2CCOCC2)CC(CC(=O)NCCN2CCOCC2)C(=O)N1Cc1ccccc1 (stereo not drawn)	i	·	i	·	·
Cc1ccccc1C(=O)Nc1cccc(-c2nnc(SCC(=O)NCc3ccco3)n2C)c1	i	·	i	·	·
Cc1ccc(CN(C)C(=O)c2cccc(S(=O)(=O)N3CCN(c4ccccc4)CC3)c2)cc1	?	·	18µM*	9%	-1%
CCCCOc1ccc(CN=C(N)N)cc1Cl	?	?	i	20%	?
COc1ccc(S(=O)(=O)N2CCN(S(=O)(=O)c3ccc4c(c3)OCCO4)CC2)cc1	i	-2%	i	6%	-5%
COc1ccc(NC(=O)/C(Cl)=C(/Cl)S(=O)(=O)Cc2ccc(C)cc2)cn1	6.5µM*	?	?	2.6µM*	?
SMILES	KB-3-1 cytotox	ELG1 repair inh	KB-V1 cytotox	SW480 rereplic	MCF10A rerep
CCOc1cc(N2CCOCC2)c(OCC)cc1NC(=O)COC(=O)CCOc1ccc(C(C)(C)C)cc1	i	-3%	i	-10%	?
COc1ccc(C(=O)N2CCC(C(=O)c3ccc(F)cc3)CC2)cc1	i	?	?	-6%	-10%
Cc1nn(CC(=O)N2CCCC2)c(=O)c2cc3cc(F)ccc3n12	i	?	i	-2%	0%
CCOC(=O)N1CCC(NC(=O)c2ccc3c(c2)sc2nc(-c4cccc(OC)c4)cn23)CC1	·	2.9µM*	·	·	·
CN(C)S(=O)(=O)c1ccc(C(=O)Nc2cccnc2)cc1	i	-3%	i	-4%	9%
CC(=O)N1CCN(CC(=O)Nc2ccc(C)c(S(=O)(=O)N(C)C)c2)CC1	i	9%	i	-19%	?
CC(C)c1ccc(Cc2cn3cc(-c4cc5ccccc5oc4=O)nc3s2)cc1	0.58µM*	·	?	·	·
Fc1ccc(Cc2cn3cc(-c4ccc(F)cc4)nc3s2)cc1	i	·	i	·	·
Cc1ccc2c(C)nc(Nc3nc(CSc4nc5ccccc5s4)cc(=O)[nH]3)nc2c1	i	·	i	3%	-1%
Cc1cccc(CSC(Nc2ccc(F)cc2)=C(C#N)C#N)c1	16µM*	?	?	?	15µM*
COc1ccc(NC(=S)N(CCN(C)C)C(C)c2ccco2)cc1Cl (stereo not drawn)	i	-5%	23µM*	-15%	29%
CCOC(=O)c1c(NC(=O)c2cc(-c3ccc(OC)c(OC)c3)on2)sc(C)c1C	i	·	i	·	·
O=C1CN(C(=O)c2ccc(S(=O)(=O)N3CCCCC3)cc2)C(c2ccc(F)cc2)c2cc(Br)ccc2N1 (stereo not drawn)	i	·	i	·	·
COc1cc2cc(CN(CCc3cccc(C)c3)C(=S)NCCCN(C)C)c(=O)[nH]c2cc1OC	i	-8%	i	?	6%
O=C(CN1C(=O)CCSc2ccccc21)Nc1ccc2c(c1)OCCO2	i	-12%	13µM*	-3%	-6%
CC(C)Oc1ccc(C(=O)NCC(c2ccc(N(C)C)cc2)N2CCCC2)cc1 (stereo not drawn)	i	·	i	·	·
CCN1CCN(Cc2ccc(NC(=O)c3cc(NC(=O)c4cc(-c5ccc(OC)cc5)n[nH]4)cc(OC)c3)cc2C(F)(F)F)CC1	i	14%	16µM*	28%	9%
Cc1ccnc2nc(C(=O)OCC(=O)N(Cc3ccccc3)C(C)C)nn12	i	0%	?	-4%	-3%
CCOC(=O)c1c(C)oc(=O)c(CC)c1O	i	·	i	·	·
O=C(CNC(=O)c1ccc(Cl)cc1)OCc1cc(=O)n2nc(C3CC3)sc2n1	i	·	i	·	·
COc1ccccc1N1CCN(C(=O)c2sc3ncnc(N4CCN(c5ccccn5)CC4)c3c2C)CC1	?	18µM*	23µM*	5%	18µM*
COc1ccc(CCNC(=S)Nc2ccc(OC)cc2)cc1	i	4%	i	-2%	6%
CC1CCN(C(=O)COC(=O)c2cc(Cl)c3c(c2)OCO3)CC1	i	?	21µM*	-1%	-2%

High-throughput results (PubChem BioAssay)
